PubChem BioAssay (NCATS)
Inconclusive results are not listed. Entries that show only a call come without a potency. Calls of active or inactive are those of the source. Calls come from the whole dose curve; as a rule, active = well fitted inhibition curve with a large enough effect; inconclusive = small, poorly fitted or top-dose-only effect; inactive = no such curve, though single readings can be large or run the other way.

Biological target: Retinaldehyde dehydrogenase 3 (Homo sapiens) (UniProt P47895)
Test: qHTS for Inhibitors of the Aldehyde Dehydrogenase Family (ALDH1A3) Validation screen (AID 2061312); note: nearly all actives have a fitted effect of over 45% in size
Conditions: ALDH1A3 enzyme inhibition qHTS validation, fluorescence; series mostly up to 84.7 µM

Compound	Potency
CCCCC1C(=O)N(c2ccccc2)N(c2ccccc2)C1=O	inactive
COc1cc2nc(N3CCN(C(=O)c4ccco4)CC3)nc(N)c2cc1OC	inactive
Nc1nc2ccc(OC(F)(F)F)cc2s1	inactive
O=C(CCN1CCN(C(=O)OCc2cc(Cl)cc(Cl)c2)CC1)c1ccc2[nH]c(=O)oc2c1	inactive
CCN(CC)CCOCCOC(=O)C(CC)(CC)c1ccccc1	inactive
COc1cc2nc(N3CCN(C(=O)C4COc5ccccc5O4)CC3)nc(N)c2cc1OC (stereo unspecified)	inactive
CNCCC=C1c2ccccc2CCc2ccccc21	inactive
O=C(Nc1cc(C(F)(F)F)cc(C(F)(F)F)c1)c1cnc(Cl)nc1C(F)(F)F	inactive
NC(Cc1c[nH]c2ccccc12)C(=O)NC(CCC(=O)O)C(=O)O (stereo unspecified)	inactive
Nc1cc(Cl)c(NC2=NCCN2)c(Cl)c1	inactive
NC(N)=NCCC[C@H](NC(=O)c1sccc1NS(=O)(=O)c1cccc2nsnc12)C(=O)O	inactive
CN(C)CCCN1c2ccccc2CCc2ccc(Cl)cc21	inactive
Clc1ccc(C(c2ccccc2Cl)C(Cl)Cl)cc1 (stereo unspecified)	inactive
Cn1c(=O)c(-c2c(Cl)cccc2Cl)cc2cnc(Nc3ccc(N4CCOCC4)cc3)nc21	inactive
CC1=C(/C=C/C(C)=C/C=C/C(C)=C/C(=O)Nc2ccc(O)cc2)C(C)(C)CCC1	inactive
N#Cc1ccc(C(=O)N2CCC3(CC2)N=C(N)c2c(F)ccc(F)c2N3)cn1	inactive

Compound	Potency
OC[C@H]1O[C@@H](n2cnc3c2NC=NC[C@H]3O)C[C@@H]1O	inactive
Nc1c2c(nc3ccccc13)CCCC2	inactive
CCCCC1CCN(CCCN2C(=O)CCc3ccccc32)CC1	inactive
CN(C)CCCN1c2ccccc2Sc2ccc(C(F)(F)F)cc21	inactive
CCN(CC)c1ncnc2c1ncn2[C@@H]1O[C@H](COP(=O)(O)OP(=O)(O)C(Br)(Br)P(=O)(O)O)[C@@H](O)[C@H]1O	inactive
CCOC(=O)C1=C(C)NC(C)=C(C(=O)OCC)C1c1c(F)c(F)c(F)c(F)c1F	inactive
NC(=NCc1ccccc1)NC(=O)c1nc(Cl)c(N)nc1N	inactive
O=c1[nH]c2cccc(N3CCN(Cc4ccc(-c5ccccc5)cc4)CC3)c2o1	inactive
Cc1cccc(-c2[nH]ncc2-c2ccc3ncccc3n2)n1	inactive
COc1cc(O)c2c(c1)C1OC1C[C@H](O)[C@H](O)C(=O)/C=C\C[C@H](C)OC2=O (stereo partly specified)	inactive
NC(=O)c1ccc2[nH]ccc2c1	inactive
c1ccc2c(c1)CCC[C@H]2Nc1nc2ccccc2[nH]1	inactive
COC(=O)C1=C(C)NC(C)=C(C(=O)OC(C)(C)CN(C)CCC(c2ccccc2)c2ccccc2)C1c1cccc([N+](=O)[O-])c1 (stereo unspecified)	inactive
Oc1ccc(/C=C/c2cc(O)cc(O)c2)cc1	inactive
COc1ccccc1OCCNCC(O)COc1cccc2[nH]c3ccccc3c12 (stereo unspecified)	inactive
